Coupling enz – coupling enzyme interference in Giardia aldolase counter-screen | coupling enzyme system counterscreen, AmpLite Red fluorescence | actives 0.67% (n = 290,000) | activity change, negative = inhibition, % at 58.2 µM, hits read low; in the data active = activity change below about -30%
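Counterscreen lacking aldolase: glyceraldehyde-3-phosphate coupling-enzyme reagent preincubated 10 min at RT with compound (at 57.5 uM final), then substrate/coupling system with AmpLite Red added; fluorescence read at 525/598 nm after 20 min RT.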
Tau FP inhib – blocks human tau fibril formation measured by polarization. Potency, µM (titrated, usually from 57.7 µM), without a hit: at the highest dose activity, negative = inhibition, actives largely listed as inhibitors. P10636. actives 0.39% (n = 280,000). K18 P301L tau heparin fibrillization, Alexa594 FP, 6 h; note: potency is the fitted concentration of half-maximal effect; nearly all actives have a fitted effect of over 55% in size
Target sequence (P10636 561-689 P618L limits assumed): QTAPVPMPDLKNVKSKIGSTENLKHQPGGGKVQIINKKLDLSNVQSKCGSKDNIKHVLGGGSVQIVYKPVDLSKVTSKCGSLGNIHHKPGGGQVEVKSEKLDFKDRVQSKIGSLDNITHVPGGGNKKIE
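K18 P301L tau (15 uM unlabeled/0.24 uM Alexa 594-labeled, final) + compound + heparin 20 uM final; 100 mM NaOAc pH 7; 6 hr 37 C; ThT 30 uM final added, 1 hr RT; FP ex 555/em 632 nm.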
JMJD2E inh – inhibitors of human JMJD2E histone demethylase | B2RXH2 | JMJD2E catalytic domain, FDH-coupled NADH fluorescence (FDH is formaldehyde dehydrogenase) | Potency, µM (highest dose often 57.1 µM), without a hit: at the highest dose activity change, negative = inhibition, hits mostly inhibitors | actives 1.6% (n = 230,000) | AID 2147; active = well fitted inhibition curve with a large enough effect, not every such curve was filed as active; inconclusive = small, poorly fitted or top-dose-only effect, or another doubt; inactive = no such curve, though single readings can be large or run the other way;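 note: potency is the fitted concentration of half-maximal effect; 0% = wells with enzyme and -100% = buffer wells without enzyme; nearly all actives have a fitted effect of over 50% in size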
Target sequence (B2RXH2 1-337 limits assumed): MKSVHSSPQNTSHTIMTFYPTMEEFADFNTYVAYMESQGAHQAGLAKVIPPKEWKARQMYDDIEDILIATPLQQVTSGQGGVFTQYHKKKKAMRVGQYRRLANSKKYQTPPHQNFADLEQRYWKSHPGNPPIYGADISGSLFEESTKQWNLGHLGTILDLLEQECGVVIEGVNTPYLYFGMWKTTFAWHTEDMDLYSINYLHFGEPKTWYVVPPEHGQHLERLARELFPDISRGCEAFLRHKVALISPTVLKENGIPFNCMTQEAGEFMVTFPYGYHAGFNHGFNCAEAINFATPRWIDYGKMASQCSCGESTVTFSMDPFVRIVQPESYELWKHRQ
Tau fluor cs – counter-screen for tau fibril formation inhibitors. tau K18 P301L Alexa594 fluorescence, heparin fibrillization. actives 0.93% (n = 280,000). Potency, µM (doses to about 57.7 µM), without a hit: at the highest dose activity change, negative = decrease; note: potency is the fitted concentration of half-maximal effect; nearly all actives have a fitted effect of over 55% in size
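Human K18 P301L tau (15 uM unlabeled plus 0.24 uM Alexa 594-labeled, final) in 100 mM sodium acetate pH 7 was mixed with compound and 20 uM heparin and incubated 6 hr at 37 C.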
Tau fibril ThT – tau fibrillization inhibition (ThT binding); P10636; actives 2.1% (n = 270,000); recombinant tau K18 P301L (four-repeat tau fragment), heparin-induced fibrillization, ThT fluorescence; Potency, µM (doses to about 57.4 µM), for the others: top-dose activity, negative = inhibition, hits mostly inhibitors; note: potency is the fitted concentration of half-maximal effect; nearly all actives have a fitted effect of over 55% in size
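K18 P301L tau (15 uM + 0.24 uM Alexa 594-tagged), heparin 20 uM, NaOAc pH 7, 6 h 37 C; ThT 30 uM, 1 h RT, ex 450/em 510 nm.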
Active calls of the source: *; ? = inconclusive; / = not tested or not shown; ! = a repeat was not active; [ ] = another dose, or the depositor's remark. Rows were chosen to be rich in hits. Some 3% of all compounds tested hit in one or more screens of this group. Unless noted, calls come from the whole dose curve; as a rule, active = well fitted curve in the direction sought with a large enough effect; inconclusive = small, poorly fitted or top-dose-only effect, or another doubt; inactive = no such curve, though single readings can be large; an effect the other way counts as inactive or inconclusive. Unless noted, % is set by controls: 0 for no effect and ±100 for the full control effect.

SMILES	Coupling enz	Tau FP inhib	JMJD2E inh	Tau fluor cs	Tau fibril ThT
O=C(CSC1=NCCS1)NC(c1ccccc1)c1ccccc1	2	?	2%	-10%	16µM*
CCn1c(SCC(=O)c2ccc(O)c(O)c2)nnc1-c1ccccc1	0	0%	13µM*	-13%	?
Oc1ccc(Br)cc1-c1nc2cnccn2c1NC1CCCC1	-1	?	?	13µM*[quencher]	?
CCNc1nc(NC(C)C)nc(NS(=O)(=O)c2ccc(Cl)cc2)n1	-24	2%	7%	1%	3%
Cc1ccccc1OCC(=O)Nc1nnc(S(=O)(=O)N2CCCCCC2)s1	/	-2%	/	-25%	3.2µM*
COc1ccc(C(=O)c2cn(CC(=O)Nc3ccc4c(c3)OCCO4)c3ccc(OC)cc3c2=O)cc1	/	12%	/	-19%	10%
O=C1/C(=C/c2ccc(O)cc2)SC(=S)N1CC1CCCO1 (configuration not stated)	9	?	-7%	13µM*[quencher]	10µM*
Cc1ccc(NCCC(=O)c2cccc([N+](=O)[O-])c2)c(C)c1	-1	?	4%	16µM*[quencher]	?
CCCN1C(=O)/C(=C/c2ccc(N3CCCC3)c(C)c2)NC1=S	7	?	-13%	8.9µM*[quencher]	?
CCOC(=O)c1nc(N)c(=O)n(-c2ccccc2)n1	1	-3%	6%	3%	-9%
O=[N+]([O-])c1cccc(N2Cc3ccccc3C2)c1	-1	?	?	?	16µM*
C=C(C)COc1ccc(-c2[nH]ncc2Oc2ccc(OC)cc2)c(O)c1	-3	?	-16%	7.9µM*[quencher]	?
CC[C@H](C)[C@H](NC(=O)[C@H](Cc1ccccc1)NC(=O)[C@H](CCC(=O)O)NC(=O)[C@H](CCCCN)NC(=O)[C@H](C)NC(=O)[C@H](C)NC(=O)[C@H](CCC(N)=O)NC(=O)CNC(=O)[C@H](CCC(=O)O)NC(=O)[C@H](CC(C)C)NC(=O)[C@H](Cc1ccc(O)cc1)NC(=O)[C@H](CO)NC(=O)[C@H](CO)NC(=O)[C@@H](NC(=O)[C@H](CC(=O)O)NC(=O)[C@H](CO)NC(=O)[C@@H](NC(=O)[C@H](Cc1ccccc1)NC(=O)[C@@H](NC(=O)CNC(=O)[C@H](CCC(=O)O)NC(=O)[C@H](C)NC(=O)[C@@H](N)Cc1cnc[nH]1)[C@@H](C)O)[C@@H](C)O)C(C)C)C(=O)N[C@@H](C)C(=O)N[C@@H](Cc1c[nH]c2ccccc12)C(=O)N[C@@H](CC(C)C)C(=O)N[C@H](C(=O)N[C@@H](CCCCN)C(N)=O)C(C)C	1	/	/	/	/
CCN(CC)c1ccc(NS(=O)(=O)c2cc3[nH]c(=O)c(=O)[nH]c3cc2C)c(C)c1	/	5%	/	-23%	?
S=c1[nH]c2ccc3ccccc3c2[nH]1	-2	1%	?	0%	-3%
N=C1/C(=C/c2cccn2-c2ccc([N+](=O)[O-])cc2)C(=O)N=C2SC=CN12	-1	6%	1%	-1%	-4%
O=C(Nc1ccc2nc(-c3ccco3)c(-c3ccco3)nc2c1)NC1CC1	-37*	?	?	13µM*[quencher]	7.1µM*
CCN(CCS(=O)(=O)c1ccc(Cl)cc1)C(=O)Nc1ccccc1	-2	3%	6%	-16%	-11%
C=C(C)C(=O)OCCOC(=O)C(=C)C	2	/	/	/	/
Cc1ccccc1NS(=O)(=O)c1ccc2[nH]cc(C(=O)NC(C)c3ccccc3)c(=O)c2c1 (configuration not stated)	/	25µM*	/	?	12%
O=C(O)CCCN1C(=O)/C(=C/c2ccc(-c3nc4ccccc4s3)o2)SC1=S	-3	-13%	-2%	-28%	1.6µM*
CC(=O)c1ccc(NC(=O)COC(=O)c2ccccc2Sc2ccccc2C#N)cc1	2	11%	?	6%	7%
COc1ccc(NC(=O)/C=C/c2ccccc2[N+](=O)[O-])c(OC)c1	-3	10%	-6%	?	13µM*
Oc1ccc(N=Cc2cc(Br)c(N3CCOCC3)o2)cc1	-28	?	0%	?	3.2µM*
COc1ccc(Br)cc1C1Sc2ccccc2NC2=C1C(=O)c1ccccc12 (configuration not stated)	/	-16%	/	?	?
SMILES	Coupling enz	Tau FP inhib	JMJD2E inh	Tau fluor cs	Tau fibril ThT
CN1/C(=C/c2cc[n+](C)c3ccccc23)C=Cc2ccccc21	-26	?	11µM*	-30%	7.1µM*
NC(CO)C(=O)NNCc1ccc(O)c(O)c1O (configuration not stated)	-53*!	3.2µM*	2.2µM*	?	3.2µM*
COc1ccc(/C=N/N(Cc2ccccc2)c2ccccc2)cc1O	-6	?	-6%	14µM*[quencher]	?
CN1C(=O)CS/C1=N\NC(=O)COc1cccc2cccnc12	0	-7%	10%	12%[2.34 µM]	10µM*
COc1cc(C2c3cc4c(cc3C(OC3OC5COC(C)O[C@@H]5C(O)C3O)C3COC(=O)C23)OCO4)cc(OC)c1O (some centres not stated)	2	6%	4%	3%	-1%
CCN1C(=O)/C(=c2\sc3nc(=O)c(Cc4ccccc4)nn3c2=O)c2ccccc21	1	-17%	-10%	-14%	20µM*
O=C1c2c([N+](=O)[O-])cc([N+](=O)[O-])cc2S(=O)N1Cc1ccccc1 (configuration not stated)	1	?	?	-27%	32µM*
CCOC(=O)c1c(N)sc(N)c1C(=O)OCC	-14	?	-6%	?	14µM*
O=C1c2ccccc2-c2onc3ccc(N4CCCC4)c1c23	-50*	28µM*	18µM*	10µM*[quencher]	8.9µM*
O=C(N/N=C/c1ccc(N2CCCCC2)o1)c1ccccc1	-21	2%	-1%	-3%	?
N#Cc1cc2c(OCC(O)CN3CCN(C(c4ccccc4)c4ccccc4)CC3)cccc2[nH]1 (configuration not stated)	/	28µM*	/	?	-12%
O=c1c2ccccc2nc(COc2ccccc2)n1/N=C/c1ccc(O)cc1O	-2	-4%	?	16µM*[quencher]	?
c1ccc2sc(SN3CCOCC3)nc2c1	-1	-17%	13µM*	-4%	-18%
CC(C)C[C@H](NC(=O)[C@H](CO)NC(=O)CNC(=O)[C@H](CCCCN)NC(=O)[C@H](CCCN=C(N)N)NC(=O)[C@H](C)NC(=O)[C@H](Cc1ccccc1)NC(=O)[C@@H](N)CCCN=C(N)N)C(=O)N[C@@H](CCCN=C(N)N)C(=O)N[C@@H](CCC(N)=O)C(=O)N[C@@H](CCCCN)C(=O)N[C@@H](CC(N)=O)C(=O)N[C@H](C(=O)O)C(C)C	2	/	/	/	/
CCc1ccccc1NC(=O)Cn1cc2c(n1)CCC(C)C2 (configuration not stated)	/	2%	/	-7%	-4%
CCCCCCC(=O)Nc1nc(C)c(-c2csc(Nc3ccc(Cl)cc3)n2)s1	5	0%	3%	6.3µM*[quencher]	5µM*
Oc1ccc(/C=N/Nc2cc(N3CCCC3)nc(N3CCCC3)n2)cc1	-44*	3%	?	18µM*[quencher]	?
Cc1ccsc1C1C2=C(CCCC2=O)Nc2ncnn21 (configuration not stated)	-30*	6%	-5%	1%	-1%
COc1cccc(NC(=O)Nc2ccc3c(c2)N(C)C(=O)CS3)c1	-6	2%	2%	14µM*[quencher]	?
O=C(N/N=C/c1ccc(N2CCOCC2)o1)c1cccc([N+](=O)[O-])c1	-44*	?	4%	-20%	8.9µM*
CCOc1ccc(NC(=S)Nc2cccc3ccccc23)cc1	1	/	/	/	/
